Data reported in PubChem BioAssay (NCATS).
Values joined by “and” are separate entries in the source; they are usually repeats but may differ in a detail not shown here. Identical values can stand only once. Records with an inconclusive call do not appear. Where a call stands in place of a potency, no number is given. Active and inactive are the calls of the source. Unless noted, the call rests on the fitted dose curve; in most records, active means well fitted curve in the direction sought with a large enough effect; inconclusive means small, poorly fitted or top-dose-only effect, or another doubt; inactive means no such curve, though single readings can be large; an effect the other way counts as inactive or inconclusive.

How the values were obtained:
[1] = qHTS for Inhibitors of Ubiquitin-specific Protease USP2a Using CHOP2 as the Reporter: K633 Counterscreen (AID 652168); further: series mostly up to about 57 µM
In short: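 Detection-system control: fluorescence of K48-linked DiUb-4IQF substrate (100 nM as added) tracked over time, Ex 525/Em 598, with pinned compounds and no enzyme, in pH 8 Tris buffer containing beta-mercaptoethanol and 0.05% Chaps.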

[2] = qHTS for Inhibitors of Ubiquitin-specific Protease USP2a Using CHOP2 as the Reporter: Cytotox Assay (AID 652170); further: nearly all actives have a fitted effect of over 70% in size; further: potency means the concentration at half of the fitted maximal effect
In short: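 Cytotoxicity read as ATP luminescence (CellTiter-Glo) after 72 hr compound treatment at 37 deg C. Cells: HCT116, 600/well in DMEM plus 10% FBS. Normalization between DMSO-treated cells and cell-free wells.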

[3] = biological target: Calcium and integrin-binding protein 1 (Homo sapiens) (UniProt Q99828); experiment: Primary qHTS for Identification of Calcium Integrin Binding Protein 1 (CIB1) Competitor (AID 1508620);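 further: GST tagged CIB1 binding a fluorescein labelled alphaIIb integrin peptide tracer; top concentration of the series differs between compounds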
In short: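 Fluorescence polarization competition: GST-tagged CIB1 (1 uM final) preincubated with compound 15 min at room temperature, then FITC-labelled alphaIIb peptide (100 nM final) added. After 15 min at room temperature, polarization read at Ex 480/Em 540.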

[4] = biological target: Mitogen-activated protein kinase 10 (Mus musculus) (UniProt Q61831); experiment: JNK3 AlphaScreen Assay (AID 530; active means well fitted curve in either direction with a large enough effect, not every such curve was filed as active;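 further: kinase came from lysate of stimulated human HepG2 cells; signal reports phosphorylation of biotinylated GST-cJun 1-79 at Ser73 with 10 µM ATP; series mostly up to about 57 µM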)
In short: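 Activity was read by AlphaScreen after JNK3-containing HepG2 lysate (cytokine pre-activated) phosphorylated biotinylated GST-cJun with 10 uM ATP at room temperature. Phospho-Ser73 cJun antibody with Protein-A acceptor beads provided detection.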

[5] = biological target: Cytochrome P450 3A4 (Homo sapiens) (UniProt P08684); experiment: qHTS Assay for Activators of Cytochrome P450 3A4 (AID 885); further: nearly all actives have a fitted effect of over 65% in size
In short: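 Activators are scored by enhanced luminescence from CYP3A4 conversion of luciferin-PPXE (25uM, equal to KM) to luciferin, after 60 min at RT with an NADPH-regenerating system.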

[6] = qHTS for Inhibitors of the vitamin D receptor (VDR): Hit Validation using a Texas Red Assay (AID 602201); further: potency means the concentration at half of the fitted maximal effect
In short: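 Fluorescence polarization with 1.5 uM VDR-LBD, LG19078 and 7 nM Texas Red (final). After 2 hours at ambient temperature, read at Ex 595 nm/Em 615 nm.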

[7] = biological target: Ubiquitin carboxyl-terminal hydrolase 2 (Homo sapiens) (UniProt O75604); experiment: qHTS for Inhibitors of Ubiquitin-specific Protease USP2a Using CHOP2 as the Reporter: K484 Substrate (AID 652173);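 further: cleavage of internally quenched K48 di-ubiquitin substrate measured as rising fluorescence over time; potency means the concentration at half of the fitted maximal effect; nearly all actives have a fitted effect of over 70% in size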
In short: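 Kinetic fluorescence (Ex 525/Em 598) tracked cleavage of an internally quenched K48 di-ubiquitin substrate, added as a 100 nM solution. The enzyme was added as a 5 nM USP2 solution before compound pinning, with no-enzyme controls. Buffer: Tris pH 8, beta-mercaptoethanol, CHAPS.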

Chain of Cytochrome P450 3A4 (Homo sapiens) (P08684 whole entry, looked up): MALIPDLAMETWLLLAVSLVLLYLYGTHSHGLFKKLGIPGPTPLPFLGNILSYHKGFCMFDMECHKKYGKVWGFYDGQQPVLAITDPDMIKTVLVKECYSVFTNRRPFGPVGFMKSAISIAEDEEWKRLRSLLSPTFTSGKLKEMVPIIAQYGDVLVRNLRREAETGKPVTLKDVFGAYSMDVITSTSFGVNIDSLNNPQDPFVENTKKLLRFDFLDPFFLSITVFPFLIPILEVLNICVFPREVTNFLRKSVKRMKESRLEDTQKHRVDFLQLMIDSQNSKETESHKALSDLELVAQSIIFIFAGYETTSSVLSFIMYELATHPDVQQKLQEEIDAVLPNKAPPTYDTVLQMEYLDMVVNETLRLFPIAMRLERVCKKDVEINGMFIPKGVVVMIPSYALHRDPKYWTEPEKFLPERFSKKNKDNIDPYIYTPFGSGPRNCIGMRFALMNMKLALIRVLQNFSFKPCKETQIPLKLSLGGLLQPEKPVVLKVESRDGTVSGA
Chain of Calcium and integrin-binding protein 1 (Homo sapiens) (Q99828 whole entry, looked up): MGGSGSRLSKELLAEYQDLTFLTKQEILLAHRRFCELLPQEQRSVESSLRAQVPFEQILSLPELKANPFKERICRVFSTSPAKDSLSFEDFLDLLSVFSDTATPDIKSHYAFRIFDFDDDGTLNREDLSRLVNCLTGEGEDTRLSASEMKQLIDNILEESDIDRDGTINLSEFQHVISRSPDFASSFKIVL
Chain of Ubiquitin carboxyl-terminal hydrolase 2 (Homo sapiens) (O75604 whole entry, looked up): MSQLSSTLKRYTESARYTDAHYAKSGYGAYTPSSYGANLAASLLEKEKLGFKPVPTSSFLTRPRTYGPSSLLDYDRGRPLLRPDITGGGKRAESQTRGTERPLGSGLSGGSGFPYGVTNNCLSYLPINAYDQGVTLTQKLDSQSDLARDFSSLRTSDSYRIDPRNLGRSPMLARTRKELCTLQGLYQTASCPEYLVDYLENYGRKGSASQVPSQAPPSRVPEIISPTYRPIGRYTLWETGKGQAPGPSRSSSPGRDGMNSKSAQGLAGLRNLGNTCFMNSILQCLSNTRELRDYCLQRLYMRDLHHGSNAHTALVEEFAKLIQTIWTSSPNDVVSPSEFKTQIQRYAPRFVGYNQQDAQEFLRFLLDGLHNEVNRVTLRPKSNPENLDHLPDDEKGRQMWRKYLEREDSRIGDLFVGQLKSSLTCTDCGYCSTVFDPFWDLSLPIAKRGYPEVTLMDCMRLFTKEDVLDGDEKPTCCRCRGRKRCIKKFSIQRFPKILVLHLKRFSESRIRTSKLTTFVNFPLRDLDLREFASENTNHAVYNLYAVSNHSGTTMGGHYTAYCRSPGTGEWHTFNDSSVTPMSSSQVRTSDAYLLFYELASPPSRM

**Q.** With `CC1CC1C(=O)Nc1ccc([S+](=O)([O-])Nc2nccs2)cc1` (stereo not given) as the compound, how does the outcome [1] read?
**A.** The outcome was “inactive”.

**Q.** What about the Potency [2] of the same compound?
**A.** The Potency was “inactive”.

**Q.** What about the Potency [3] of the same compound?
**A.** Its Potency is “inactive”.

**Q.** Which results are given for `Cc1ccc(S(=O)(=O)Nc2cnccc2C(=O)Nc2ccc(-n3cncn3)cc2)cc1`?
**A.** outcome [1]: inactive; Potency [3]: inactive

**Q.** What does the source list for `Cc1ccc(S(=O)(=O)Nc2cnccc2C(=O)NCc2ccccc2)cc1`?
**A.** outcome [1]: inactive; Potency [2]: inactive; Potency [3]: inactive

**Q.** Which results are given for `Cc1ccc(S(=O)(=O)NCC(=O)Nc2nc(-c3ccccc3)cs2)cc1`?
**A.** outcome [1]: inactive; Potency [2]: inactive; Potency [3]: inactive

**Q.** Which results are given for `O=C(Nc1ccc(S(=O)(=O)Nc2nccs2)cc1)C1CC(OCc2ccccc2)C1` (stereo not given)?
**A.** outcome [1]: inactive; Potency [3]: inactive

**Q.** With `CC(C)(C)OC(=O)N1CCC(C(=O)Nc2ccc([S+](=O)([O-])Nc3nccs3)cc2)CC1` as the compound, how does the outcome [1] read?
**A.** The outcome was “inactive”.

**Q.** What about the Potency [2] of the same compound?
**A.** Its Potency is “inactive”.

**Q.** What about the Potency [3] of the same compound?
**A.** The Potency was “inactive”.

**Q.** Which outcome [1] does the source give for `Cc1ccc(S(=O)(=O)Nc2cnccc2C(=O)Nc2ccccc2)cc1` here?
**A.** Its outcome is “inactive”.

**Q.** What about the Potency [2] of the same compound?
**A.** Its Potency is “inactive”.

**Q.** What about the Potency [3] of the same compound?
**A.** The Potency was “inactive”.

**Q.** Which results are given for `O=C(Nc1ccc(S(=O)(=O)Nc2nccs2)cc1)c1cccnc1`?
**A.** outcome [1]: inactive; Potency [2]: inactive; Potency [3]: inactive

**Q.** Which outcome [1] does the source give for `Cc1cccc2c(C(=O)O)cc(Cl)nc12` here?
**A.** The outcome was “inactive”.

**Q.** What about the Potency [3] of the same compound?
**A.** The Potency was “inactive”.

**Q.** For `Cc1ccc([S+](=O)([O-])n2cc(Cc3ccc(-c4ccccc4)cc3)c3ccccc32)cc1`, which outcome [1] is on record?
**A.** Its outcome is “inactive”.

**Q.** What about the Potency [3] of the same compound?
**A.** Its Potency is “inactive”.

**Q.** What does the source list for `CCN(CC)CCCC(C)n1c(-c2ccccc2)nc2c(N3CCOCC3)nc(C)nc21` (stereo not given)?
**A.** outcome [4]: inactive; Potency [5]: inactive; Potency [3]: inactive

**Q.** Which outcome [4] does the source give for `CCCn1c(C)nc2c(NCc3ccccc3)nc(C)nc21` here?
**A.** The outcome was “inactive”.

**Q.** What about the Potency [5] of the same compound?
**A.** Its Potency is “inactive”.

**Q.** And the Potency [3]?
**A.** Its Potency is “inactive”.

**Q.** Which results are given for `Cc1ccc(-c2cc(C(=O)Nc3ccccn3)c3ccccc3n2)cc1C`?
**A.** outcome [1]: inactive; Potency [2]: inactive; Potency [3]: inactive

**Q.** With `CC(=O)Nc1ccc(S(=O)(=O)Nc2nccs2)cc1` as the compound, how does the outcome [1] read?
**A.** Its outcome is “inactive”.

**Q.** And the Potency [2]?
**A.** The Potency was “inactive”.

**Q.** And the Potency [3]?
**A.** The Potency was “inactive”.

**Q.** Which results are given for `O=C(Nc1ccc(S(=O)(=O)Nc2nccs2)cc1)c1ccnc(-c2ccccc2)c1`?
**A.** outcome [1]: inactive; Potency [3]: inactive

**Q.** What does the source list for `CC(C)C1CCC(C(=O)Nc2ccc(S(=O)(=O)Nc3nccs3)cc2)CC1` (stereo not given)?
**A.** outcome [1]: inactive; Potency [2]: inactive; Potency [3]: inactive

**Q.** What does the source list for `CCCn1c(C)nc2c(Nc3ccccc3)nc(C)nc21`?
**A.** outcome [4]: inactive; Potency [5]: inactive; Potency [3]: inactive

**Q.** What does the source list for `CCS(=O)(=O)N1CCC(C(=O)Nc2ccc(S(=O)(=O)Nc3nccs3)cc2)CC1`?
**A.** outcome [1]: inactive; Potency [2]: inactive; Potency [3]: inactive

**Q.** Which outcome [1] does the source give for `O=S(=O)(Nc1ccc(S(=O)(=O)Nc2nccs2)cc1)c1ccc2ccccc2c1` here?
**A.** Its outcome is “inactive”.

**Q.** What about the Potency [2] of the same compound?
**A.** Its Potency is “inactive”.

**Q.** And the Potency [3]?
**A.** The Potency was “inactive”.

**Q.** With `Cc1ccc(-c2csc(NC(=O)c3ccccc3NS(=O)(=O)c3ccc(C)cc3)n2)cc1` as the compound, how does the outcome [1] read?
**A.** The outcome was “inactive”.

**Q.** What about the Potency [3] of the same compound?
**A.** The Potency was “inactive”.

**Q.** Which outcome [1] does the source give for `Cc1ccc(S(=O)(=O)Nc2cnccc2C(=O)Nc2nc(C3CCC3)cs2)cc1` here?
**A.** The outcome was “inactive”.

**Q.** What about the Potency [3] of the same compound?
**A.** Its Potency is “inactive”.

**Q.** For `O=C(Nc1ccc(S(=O)(=O)Nc2nccs2)cc1)C1CCC2(CC1)CC2`, which outcome [1] is on record?
**A.** Its outcome is “inactive”.

**Q.** And the Potency [2]?
**A.** Its Potency is “inactive”.

**Q.** What about the Potency [3] of the same compound?
**A.** Its Potency is “inactive”.

**Q.** For `O=C(CSc1nc2ccc(S(=O)(=O)N3CCOCC3)cc2[nH]1)N1CCOCC1`, which Potency [6] is on record?
**A.** The Potency was “inactive”.

**Q.** And the Potency [3]?
**A.** Its Potency is “inactive”.

**Q.** Which results are given for `Cc1ccc(S(=O)(=O)Nc2ccc(Cl)cc2C(=O)Nc2nc(-c3ccccc3)cs2)cc1`?
**A.** outcome [1]: inactive; Potency [2]: 4.18 µM (active) and 5.9 µM (active); Potency [3]: inactive

**Q.** Which outcome [1] does the source give for `CC1(C)CC(C(=O)Nc2ccc([S+](=O)([O-])Nc3nccs3)cc2)C1` here?
**A.** Its outcome is “inactive”.

**Q.** What about the Potency [2] of the same compound?
**A.** Its Potency is “inactive”.

**Q.** And the Potency [3]?
**A.** Its Potency is “inactive”.

**Q.** Which results are given for `COCCN(CCOC)c1nc(C)nc2c1nc(-c1ccccc1)n2CC1CCN(C)CC1`?
**A.** outcome [4]: inactive; Potency [5]: inactive; Potency [3]: inactive

**Q.** What does the source list for `CCCCC(=O)N1CCC(C(=O)Nc2ccc([S+](=O)([O-])Nc3nccs3)cc2)CC1`?
**A.** outcome [1]: inactive; Potency [2]: inactive; Potency [3]: inactive

**Q.** Which results are given for `Cc1ccc(-c2cc(C(=O)Nc3ccc(C(=O)O)cc3)c3ccccc3n2)cc1C`?
**A.** outcome [1]: inactive; Potency [2]: inactive; Potency [3]: inactive

**Q.** What does the source list for `COc1cc(NS(=O)(=O)c2ccc(C)cc2)c(C(=O)Nc2nc(-c3ccccc3)cs2)cc1OC`?
**A.** outcome [1]: inactive; Potency [2]: inactive; Potency [3]: inactive

**Q.** Which outcome [1] does the source give for `COc1ccc(NC(=O)c2cc(-c3ccc(C)c(C)c3)nc3ccccc23)cc1` here?
**A.** Its outcome is “inactive”.

**Q.** And the Potency [3]?
**A.** Its Potency is “inactive”.

**Q.** Which outcome [1] does the source give for `COc1ccc(C(=O)Nc2nc(-c3ccccc3)cs2)c(OC)c1` here?
**A.** Its outcome is “inactive”.

**Q.** And the Potency [2]?
**A.** Its Potency is “inactive”.

**Q.** What about the Potency [3] of the same compound?
**A.** The Potency was “inactive”.

**Q.** For `O=C(Cc1ccccc1)Nc1sc2c(c1C(=O)Nc1ccc(Cl)cc1)CCCC2`, which Potency [6] is on record?
**A.** Its Potency is 4.47 µM (active).

**Q.** And the Potency [3]?
**A.** The Potency was “inactive”.

**Q.** For `Cc1ccc(-c2cc(C(=O)Nc3cccc(Cl)c3)c3ccccc3n2)cc1C`, which outcome [1] is on record?
**A.** Its outcome is “inactive”.

**Q.** And the Potency [2]?
**A.** The Potency was “inactive”.

**Q.** What about the Potency [3] of the same compound?
**A.** Its Potency is “inactive”.

**Q.** What does the source list for `Cc1ccc(S(=O)(=O)Nc2cnccc2C(=O)Nc2nc(-c3ccc(Cl)c(Cl)c3)cs2)cc1`?
**A.** outcome [1]: inactive; Potency [3]: inactive

**Q.** Which outcome [1] does the source give for `Cc1ccc(NC(=O)c2ccncc2NS(=O)(=O)c2ccc(C)cc2)cc1` here?
**A.** The outcome was “inactive”.

**Q.** What about the Potency [3] of the same compound?
**A.** Its Potency is “inactive”.

**Q.** Which Potency [7] does the source give for `Cc1ccc(CNc2ccccc2C(=O)Nc2nc(-c3ccccc3)cs2)cc1` here?
**A.** Its Potency is 21.7 µM (active).

**Q.** What about the Potency [3] of the same compound?
**A.** The Potency was “inactive”.
